Measurements as given in PubChem BioAssay.
Several values for one entry are separate records, joined by “and”; a condition that tells them apart may be missing. Equal entries are not always repeated. Records with an inconclusive call do not appear. Activity calls are given as the source filed them.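 How the source made its calls, unless noted: active means normalized viability below 100% at a tested concentration; inactive means the rest.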

Assays:
[1] = stimulators of nuclear beta-catenin in C2C12, primary screen, imaging, WNT3A-conditioned medium, mouse C2C12, NPC library (AID 1117326; in the data active means nuclear beta-catenin stimulation mostly above about 4.2%, no sharp cut-off; inactive means mostly below about 10%); conditions: stronger effect = higher value
[2] = stimulators of insulin release from INS-1E, primary screen, cell-based, 5 mM glucose, NPC library (AID 1117329;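 active means compound raises insulin release from rat beta cells at 5 mM glucose, no numeric limit stated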); conditions: rat INS-1E insulin secretion, at 10 µM, stronger effect = higher value
[3] = growth inhibition of GSK3B-pretreated HCT116 cells – cell-based, CellTiter-Glo, 0.2 to 20 µM (AID 1117336;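 active means compounds lowering colon cancer cell viability after pretreatment blocking the GSK3B kinase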); conditions: HCT116 viability after GSK3B inhibitor, at 20 µM, stronger effect = higher value
[4] = inhibition of endothelial tube formation, primary screen, imaging, VEGF stimulated, CD31 staining, tube area, NPC library (AID 1117340;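 active means compound that reduces growth-factor-driven endothelial tube area in a mixed cell culture, no cutoff stated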); conditions: VEGF-stimulated ADSC/ECFC co-culture, at 10 µM, stronger effect = higher value
[5] = glucagon-like peptide 1 release enhancers, primary assay, NCI-H716 cell line, NPC library (AID 1117341;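 active means compound raises GLP1 secretion from the human gut endocrine cells, with no numeric limit stated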); conditions: NCI-H716 cells, at 10 µM, stronger effect = higher value
[6] = HCT116 colon cancer cell growth inhibition, primary screen, CellTiter-Glo luminescence, NPC library (AID 1117342;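 active means compounds that lower survival of HCT116 colon cancer cells in the luminescence readout, no numeric limit stated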); conditions: at 20 µM (top of the series)
[7] = CellTiter-Glo luminescent readout of SW480 viability loss, NPC library primary (AID 1117343;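 active means compounds that lower viability of the colon cancer cells in the luminescence readout, with no numeric limit stated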); conditions: CellTiter-Glo luminescence; at 20 µM (top of the series) unless noted
[8] = decreased DLD-1 cellular survival, CellTiter-Glo luminescent readout, NPC compound collection, primary HTS (AID 1117346;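 active means compounds that lower survival of DLD-1 colon cancer cells in the luminescence readout, no cutoff given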); conditions: DLD-1 viability, CellTiter-Glo luminescence; at 20 µM (top of the series)
[9] = growth inhibition of DIPG glioma cells, dose response, cell-based, SU-DIPG-XVII, MIPE5.0, CellTiter-Glo, qHTS (AID 1347060; cut-off not given, nearly all actives have AC50 up to about 26 µM;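 on AC50: cells exposed to compound for 48 hours before viability readout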); conditions: SU-DIPG-XVII viability, CellTiter-Glo ATP luminescence
[10] = growth inhibition of DIPG glioma cells, dose response, cell-based, SU-DIPG-XIII, MIPE4.0, CellTiter-Glo, qHTS (AID 1347061; cut-off not given, nearly all actives have AC50 up to about 37 µM;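 further: cells exposed to compound for 48 hours before readout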); conditions: SU-DIPG-XIII viability, CellTiter-Glo ATP luminescence
[11] = SU-DIPG-XXV glioma cell viability, MIPE5.0 library, qHTS (AID 1347068; cut-off not given, nearly all actives have IC50 up to about 30 µM;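 on IC50: cells exposed to compound for 48 hours before viability readout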)
[12] = sensitizers of A549 cells to miR-34 induction, primary screen, imaging, A549 dox-inducible miR-34, nuclei and caspase counts (AID 1347080;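 active means compounds whose cell count with miR-34 switched on is under 0.7 times the count with it off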); conditions: A549 miR-34 inducible, Hoechst nuclei count, 48 h
[13] = survival rescue of mitochondrial mutant cells in low glucose, primary screen, MELAS cybrids, Rieske KO mouse fibroblasts, CellTiter-Glo (AID 1508586;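 active means mean z-score across replicates of 1.96 or higher in either the MELAS or the Rieske mutant cell line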;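 further: z relative to plate mean and SD of compound and empty wells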)
[14] = liver-stage malaria parasite growth inhibition, primary screen, cell-based, HepG2, luciferase luminescence, HepG2 viability (AID 624349; in the data active means parasite load remaining mostly below about 12%, no sharp cut-off; inactive means mostly above about 10%;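 further: 100% = mean of DMSO negative control wells on the same plate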); conditions: P. berghei liver stage in HepG2, luciferase luminescence, concentration not given here; parasite load remaining: stronger effect = lower value; viability: measured here: HepG2 viability without parasites
[15] = growth inhibition of DIPG glioma cells, dose response, cell-based, JHH-DIPG-1, MIPE4.0, CellTiter-Glo, qHTS (AID 1347062; cut-off not given, nearly all actives have AC50 up to about 27 µM); conditions: JHH-DIPG-1 viability, CellTiter-Glo ATP luminescence
[16] = viability rescue of complex I mutant cybrids, primary screen, cell-based, galactose medium, ATP luminescence (AID 1645843;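 active means z-score of at least 1.8 in each of two replicates, scored against plate mean and spread of sample wells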;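 further: positive z means more ATP and so rescue of galactose-driven cybrid death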); conditions: complex I mutant cybrid cells, 72 h, stronger effect = higher value
[17] = ovarian cancer cell viability with rucaparib, profiling panel, oncology-focused library, rucaparib conditional (AID 1508598); conditions: patient-derived ovarian cancer cells, CellTiter-Glo viability, 144 h, stronger effect = lower value
[18] = stronger effect = lower value, cell number ratio, induced over uninduced
[19] = measured here: relative caspase fold change +Dox/-Dox
[20] = measured here: total cells with miR-34 induction, stronger effect = lower value
[21] = measured here: total cells without miR-34 induction
[22] = MELAS cybrid survival, CellTiter-Glo 48 h, stronger effect = higher value
[23] = Rieske KO mouse fibroblast survival, CellTiter-Glo 72 h

O=c1cc(O)c(Cl)c[nH]1
inactive: nuclear beta-catenin stimulation ([1]; at 10 µM) -0.6% | insulin secretion stimulation [2] -1.9% | viability decrease [3] 28% | tube area decrease [4] -18.9% | GLP1 secretion stimulation [5] -0.1% | inhibition of viability [6] 27.8% | viability decrease (inhibition) [8] 12.9% | outcome [9] | outcome [10] | outcome [11] | fold change [12, 18] 0.957 | z-score [13, 22] -0.106
-0.5%: nuclear beta-catenin stimulation ([1]; stimulation, at 2 µM)
8380: cell count [12, 21]
8010: cell count [12, 20]
-0.13: z-score [13, 23]
active: viability decrease (inhibition) [7] 54.6%
1.21: fold change [12, 19]

Cc1ccc(C(=O)c2cc(O)c(O)c([N+](=O)[O-])c2)cc1
0.594 and 0.464: fold change [12, 19]
8990 and 11100: cell count [12, 21]
-0.152 and -0.0292 and 1.07: z-score [13, 23]
97%: viability [14]
inactive: parasite load remaining [14] 26.1% | nuclear beta-catenin stimulation ([1]; at 10 µM) 5.2% | insulin secretion stimulation [2] -0.8% | tube area decrease [4] 39.4% | GLP1 secretion stimulation [5] -3.6% | outcome [9] | outcome [10] | outcome [15] | outcome [11] | fold change [12, 18] 0.985 and 0.843 | z-score [13, 22] -0.224 and 0.125 and 0.577 | z-score [16] -0.715
1.2%: nuclear beta-catenin stimulation ([1]; stimulation, at 2 µM)
8860 and 9320: cell count [12, 20]
active: viability decrease [3] 43.7% | inhibition of viability [6] 55.5% | viability decrease (inhibition) [7] 84.4% | viability decrease (inhibition) [8] 67.5%

CNC(=O)c1ccccc1Sc1ccc2c(/C=C/c3ccccn3)n[nH]c2c1
inactive: nuclear beta-catenin stimulation ([1]; at 10 µM) 4.6% | insulin secretion stimulation [2] 4.65% | viability decrease [3] 21% | GLP1 secretion stimulation [5] 1% | inhibition of viability [6] 45.5% | viability ([17]; at 0.000305 µM, OCI-C5x cells, with rucaparib 10 µM, 100% = cells with rucaparib alone) 107% | viability ([17]; at 0.000305 µM, OCI-C5x cells, without rucaparib) 114% | viability ([17]; at 0.000305 µM, OCI-P5x cells, with rucaparib 20 µM, 100% = cells with rucaparib alone) 106% | viability ([17]; at 0.00122 µM, OCI-C5x cells, with rucaparib 10 µM, 100% = cells with rucaparib alone) 116% | viability ([17]; at 0.00122 µM, OCI-C5x cells, without rucaparib) 110% | viability ([17]; at 0.00122 µM, OCI-P5x cells, with rucaparib 20 µM, 100% = cells with rucaparib alone) 112% | viability ([17]; at 0.00488 µM, OCI-C5x cells, with rucaparib 10 µM, 100% = cells with rucaparib alone) 109% | viability ([17]; at 0.00488 µM, OCI-C5x cells, without rucaparib) 110% | viability ([17]; at 0.00488 µM, OCI-P5x cells, with rucaparib 20 µM, 100% = cells with rucaparib alone) 106% | viability ([17]; at 0.0195 µM, OCI-C5x cells, with rucaparib 10 µM, 100% = cells with rucaparib alone) 114% | viability ([17]; at 0.0195 µM, OCI-C5x cells, without rucaparib) 103% | viability ([17]; at 0.0195 µM, OCI-P5x cells, with rucaparib 20 µM, 100% = cells with rucaparib alone) 108% | viability ([17]; at 0.0781 µM, OCI-C5x cells, with rucaparib 10 µM, 100% = cells with rucaparib alone) 118% | viability ([17]; at 0.0781 µM, OCI-P5x cells, with rucaparib 20 µM, 100% = cells with rucaparib alone) 126% | viability ([17]; at 0.313 µM, OCI-C5x cells, with rucaparib 10 µM, 100% = cells with rucaparib alone) 110% | viability ([17]; at 0.313 µM, OCI-P5x cells, with rucaparib 20 µM, 100% = cells with rucaparib alone) 101% | viability ([17]; at 1.25 µM, OCI-C5x cells, with rucaparib 10 µM, 100% = cells with rucaparib alone) 112% | viability ([17]; at 1.25 µM, OCI-C5x cells, without rucaparib) 105% | viability ([17]; at 5 µM, OCI-C5x cells, with rucaparib 10 µM, 100% = cells with rucaparib alone) 110% | viability ([17]; at 5 µM, OCI-P5x cells, with rucaparib 20 µM, 100% = cells with rucaparib alone) 107%
7.2%: nuclear beta-catenin stimulation ([1]; stimulation, at 2 µM)
active: tube area decrease [4] 106% | viability decrease (inhibition) [7] 59.2% | viability decrease (inhibition) [8] 56.9% | AC50 [9] 1320 nM | IC50 [11] 3720 nM | viability ([17]; at 0.000305 µM, OCI-P5x cells, without rucaparib) 95.9% | viability ([17]; at 0.00122 µM, OCI-P5x cells, without rucaparib) 93.6% | viability ([17]; at 0.00488 µM, OCI-P5x cells, without rucaparib) 98% | viability ([17]; at 0.0195 µM, OCI-P5x cells, without rucaparib) 94.2% | viability ([17]; at 0.0781 µM, OCI-C5x cells, without rucaparib) 98.3% | viability ([17]; at 0.0781 µM, OCI-P5x cells, without rucaparib) 96.6% | viability ([17]; at 0.313 µM, OCI-C5x cells, without rucaparib) 97.7% | viability ([17]; at 0.313 µM, OCI-P5x cells, without rucaparib) 87.8% | viability ([17]; at 1.25 µM, OCI-P5x cells, with rucaparib 20 µM, 100% = cells with rucaparib alone) 95.4% | viability ([17]; at 1.25 µM, OCI-P5x cells, without rucaparib) 85.8% | viability ([17]; at 5 µM, OCI-C5x cells, without rucaparib) 93.2% | viability ([17]; at 5 µM, OCI-P5x cells, without rucaparib) 83%
